# Several values for one entry are separate records, joined by “and”; a condition that tells them apart may be missing. Equal values may be shown once. Compounds without any hit were thinned out: in the full panel of roughly 83,000, 20% have a hit.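 Interpretation: 100, growth as untreated; towards 0, rising growth inhibition; 0, no net growth; 0 to -100, cell death. Compounds scoring below 10 were considered active.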 A number with no mark means an inactive call. Activity calls are given as the source filed them.
# Test system: NCI-H460 lung
# Assay: NCI-60 one-dose screen, 48 h (100 = growth as untreated, 0 = no growth, -100 = all killed)
# Conditions: 1 µM
row,Structure (SMILES),growth [%]
1,CC/C(=C(\c1ccc(O)cc1)c1ccc(OCCN(C)C(=O)COCCNC(=O)Cc2ccc3c(c2)CN([C@@H]2CCC(=O)NC2=O)C3=O)cc1)c1ccccc1,124
2,CC/C(=C(\c1ccc(O)cc1)c1ccc(OCCN(C)C(=O)CCOCCNC(=O)c2ccc3c(c2)CN([C@@H]2CCC(=O)NC2=O)C3=O)cc1)c1ccccc1,115
3,CC/C(=C(/c1ccc(O)cc1)c1ccc(OCCN(C)C(=O)COCCOCCNC(=O)c2ccc3c(c2)CN([C@@H]2CCC(=O)NC2=O)C3=O)cc1)c1ccccc1,111
4,CC/C(=C(/c1ccc(O)cc1)c1ccc(OCCN(C)C(=O)CCOCCNC(=O)Cc2ccc3c(c2)CN([C@@H]2CCC(=O)NC2=O)C3=O)cc1)c1ccccc1,130
5,CC/C(=C(/c1ccc(O)cc1)c1ccc(OCCN(C)C(=O)COCCOCCNC(=O)Cc2ccc3c(c2)CN([C@@H]2CCC(=O)NC2=O)C3=O)cc1)c1ccccc1,125
6,CC/C(=C(\c1ccc(O)cc1)c1ccc(OCCNC)cc1)c1ccccc1,118

# Same assay, conditions: 10 µM
row,Structure (SMILES),growth [%]
1,CC/C(=C(\c1ccc(O)cc1)c1ccc(OCCN(C)C(=O)COCCNC(=O)Cc2ccc3c(c2)CN([C@@H]2CCC(=O)NC2=O)C3=O)cc1)c1ccccc1,106
2,CC/C(=C(\c1ccc(O)cc1)c1ccc(OCCN(C)C(=O)CCOCCNC(=O)c2ccc3c(c2)CN([C@@H]2CCC(=O)NC2=O)C3=O)cc1)c1ccccc1,114
3,CC/C(=C(/c1ccc(O)cc1)c1ccc(OCCN(C)C(=O)COCCOCCNC(=O)c2ccc3c(c2)CN([C@@H]2CCC(=O)NC2=O)C3=O)cc1)c1ccccc1,114
4,CC/C(=C(/c1ccc(O)cc1)c1ccc(OCCN(C)C(=O)CCOCCNC(=O)Cc2ccc3c(c2)CN([C@@H]2CCC(=O)NC2=O)C3=O)cc1)c1ccccc1,103
5,CC/C(=C(/c1ccc(O)cc1)c1ccc(OCCN(C)C(=O)COCCOCCNC(=O)Cc2ccc3c(c2)CN([C@@H]2CCC(=O)NC2=O)C3=O)cc1)c1ccccc1,110
6,CC/C(=C(\c1ccc(O)cc1)c1ccc(OCCNC)cc1)c1ccccc1,69.2

# Same assay, conditions: 10 µM unless noted
row,Structure (SMILES),growth
1,CC1(C)CC(=O)C2=C(C1)OC(N)=C(c1nc3ccccc3[nH]1)C2c1ccc(Cl)cc1 (stereo not drawn),57% and 112%
2,COc1cc(C=O)ccc1Oc1nc(Nc2ccc(F)cc2)nc(N(C)C)n1,80.2% and 52.3%
3,CCC(=O)c1c2c(c3ccc4c5ccccc5ccc4n13)C(=O)c1ccccc1C2=O,6.66% (active)
4,CCCCNC(=S)Nc1ccc(OCc2nc3ccc(Cl)cc3[nH]2)cc1,15.6%
5,Nc1ccc(-c2ccc3ncnc(N4CCc5cc(F)c(Cl)cc54)c3c2)cn1,25.6%
6,N#CC1=C(c2cccs2)Nc2c(c(-c3ccccc3)nn2-c2ccccc2)C12C(=O)Nc1ccc(Cl)cc12 (stereo not drawn),6.17% (active)
7,C=CCn1c(O)c(N=Nc2nc(-c3cc4ccccc4oc3=O)cs2)c2ccccc21,18.3%
8,Fc1ccccc1CNc1nc(SCCN2CCOCC2)nc2c1cnn2CC(Cl)c1ccc(Br)cc1 (stereo not drawn),17%
9,O=C(CSc1nnc(-c2ccc(-c3nc4ccc(Cl)cc4[nH]3)cc2)o1)Nc1ccccc1,-48.7% (active)
10,O=C(CSc1nnc(-c2ccc(-c3nc4ccc(Cl)cc4[nH]3)cc2)o1)Nc1ccc(Cl)cc1,-75.8% (active)
11,Nc1nc(-c2ccccc2)c(N=Nc2ccc(Cl)cc2Cl)s1,-66.8% (active)
12,COc1c(B(O)O)cccc1-c1nc2ccc3cn[nH]c3c2c2c1CCCC2,56.8%
13,Nc1nn2c(-c3cc4cc(Br)ccc4oc3=O)ccnc2c1N=Nc1ccccc1,-28% (active)
14,O=C1/C(=C/c2cnc(-c3ccccc3)s2)SC(=S)N1Cc1ccc2c(c1)OCO2,97.2%
15,O=C(c1ccc(O)cc1)C1[C@H](c2ccc(Cl)cc2)[C@@H](c2ccccc2)NC12C(=O)Nc1ccc(Br)cc12 (stereo partly drawn),-45.9% (active)
16,COC(=O)c1cc(C(=O)C(C)(C)C)n2c3ccccc3c3ccccc3c12,106%

row,Structure (SMILES),growth
1,COc1ccc2[nH]c(O)c(N=Nc3nc(-c4ccccc4)cs3)c2c1,12.3%
2,CC1CCc2c(sc3nc(SCC(=O)c4cccc([N+](=O)[O-])c4)n(-c4ccccc4)c(=O)c23)C1 (stereo not drawn),97.1%
3,C=CCSc1nnc(-c2ccc(-c3nc4ccc(Cl)cc4[nH]3)cc2)o1,38.1%
4,O=C(Nc1nc2ccccc2s1)Nc1ccccc1Cl,66.9%
5,CC[C@@]12CC(C(=O)OC)=C3Nc4cc5c(cc4[C@@]34CCN(C[C@H]3O[C@H]31)[C@@H]24)[C@@H]1[C@H](O5)[C@@H](O)[C@@]2(CC)CC(C(=O)OC)=C3Nc4cc(O)ccc4[C@@]34CCN1[C@@H]24,-26.6% (active)
6,CCOc1ccccc1NC(=O)N/C(N)=N/c1nc2ccccc2s1,6.47% (active)
7,COc1sc(/C=N/NC(=O)c2[nH]c3ccc(Br)cc3c2-c2ccccc2)cc1Cl,1.26% (active)
8,COc1cc(CNC(=O)C[C@H](C)CCC=C(C)C)ccc1OCc1cn(-c2ccccc2Cl)nn1,78.4%
9,COc1ccc(-c2cc(C(=O)OCc3ccc(Br)cc3)nn2-c2ccc(S(C)(=O)=O)cc2)cc1OC,91.1%
10,N#CC1=C(c2ccco2)Nc2c(c(-c3ccccc3)nn2-c2ccccc2)C12C(=O)Nc1ccc(Br)cc12 (stereo not drawn),1.16% (active)
11,N/C(=N\c1nc2ccc([N+](=O)[O-])cc2s1)NC(=O)Nc1ccccc1Cl,11.3%
12,S=C(Nc1ccccc1)Nc1ccc(OCc2nc3ccc(Cl)cc3[nH]2)cc1,88.2%
13,COc1ccc(N=Nc2c(N)nn3c(N)c(C#N)c(-c4ccc(C)cc4)nc23)cc1,26.6%
14,O=C(NC(=S)N1CCN(c2ncnc3c2cnn3-c2ccccc2)CC1)c1ccc(F)cc1,43.8%
15,Cc1cccc(C)c1Nc1nnc(-c2c[nH]c3ccccc23)o1,99.7%

# — PubChem BioAssay (NCI)
